# From ChEMBL document CHEMBL4513146, “CO-ADD screening of Karazin Kharkiv National University (Ukraine) compounds”
# Results with a measured potency or affinity are listed apart.
# What was measured:
# Staphylococcus aureus = settings: Concentration 32 ug.mL-1;; ASSAY_TEST Inhibition of Bacterial Growth; detection method Absorption (OD600); MEDIA CAMHB; plate type 384well; NBS; CORNING #3640; time 18 hr
# Escherichia coli = settings: Concentration 32 ug.mL-1;; ASSAY_TEST Inhibition of Bacterial Growth; detection method Absorption (OD600); MEDIA CAMHB; plate type 384well; NBS; CORNING #3640; time 18 hr
smiles,measurement,setting,value
CC(C)c1ccc(NC(=O)CSc2nc3ccccc3n3cnnc23)cc1,Inhibition,Staphylococcus aureus,8.55%
same,Inhibition,Escherichia coli,-4.05%
Cc1ccc(Oc2nccn3c(=O)n(CC(=O)Nc4ccc(Br)cc4F)nc23)cc1,Inhibition,Staphylococcus aureus,5.87%
same,Inhibition,Escherichia coli,-0.38%
Cc1ccc(NC(=O)Cn2c(=O)c3nnc(C(C)C)n3c3ccccc32)cc1,Inhibition,Staphylococcus aureus,-2.26%
same,Inhibition,Escherichia coli,0.43%
COc1cccc(-n2ccn3c(SCc4ccccc4Cl)nnc3c2=O)c1,Inhibition,Staphylococcus aureus,8.33%
same,Inhibition,Escherichia coli,-9.75%
COc1ccc(-c2cc3c4nnc(CCC(=O)NCCc5ccccc5)n4ccn3n2)cc1,Inhibition,Staphylococcus aureus,6.36%
same,Inhibition,Escherichia coli,2.69%
COc1ccccc1N1CCN(C(=O)CSc2nnc3c(=O)n(-c4ccccc4)ccn23)CC1,Inhibition,Staphylococcus aureus,3.83%
same,Inhibition,Escherichia coli,-6.8%
CCOC(=O)c1ccccc1NC(=O)Cn1nc2c(Oc3cccc(C)c3C)nccn2c1=O,Inhibition,Staphylococcus aureus,5.11%
same,Inhibition,Escherichia coli,-6.35%
O=C(Cn1nc2c3c4c(sc3ncn2c1=O)CCCC4)Nc1ccc2c(c1)OCO2,Inhibition,Staphylococcus aureus,-0.05%
same,Inhibition,Escherichia coli,-3.47%
CC1CCN(C(=O)Cn2nc3n(Cc4ccco4)c(=O)c4sccc4n3c2=O)CC1,Inhibition,Staphylococcus aureus,1.87%
same,Inhibition,Escherichia coli,-2.27%
CCc1nnc2c(S(=O)(=O)N(Cc3ccccc3Cl)c3ccccc3)cccn12,Inhibition,Staphylococcus aureus,0.81%
same,Inhibition,Escherichia coli,-6.41%
CCc1ccccc1Sc1nccn2c(=O)n(CC(=O)Nc3cc(Cl)c(OC)cc3OC)nc12,Inhibition,Staphylococcus aureus,-16.84%
same,Inhibition,Escherichia coli,-7.56%
O=C(Cn1nc2ccc(-c3ccccc3)nn2c1=O)N1CCN(c2ccc(F)cc2)CC1,Inhibition,Staphylococcus aureus,10.02%
same,Inhibition,Escherichia coli,-0.36%
